This note sets out measurements from PubChem BioAssay AID1159524 (National Center for Advancing Translational Sciences (NCATS), 2015).

In all, about 410,000 compounds went through this assay and about 5,100 (1.2%) were called active. About 8% were inconclusive and are not listed. Calls come from the whole dose curve; tested in HEK293T cells. Shown is part of a subset that was picked to be rich in actives.
% is set by controls: 0 for no effect and ±100 for the full control effect; potency is the fitted concentration of half-maximal effect.

The experiment can be described thus: High Throughput Screening for Foot and Mouth Disease Virus Antivirals. Note: read-out not given here; nearly all actives have a fitted effect of over 45% in size. As to conditions: FMDV antiviral cell-based qHTS; series mostly up to 57.9 µM; activity change, negative = inhibition: at the top concentration. Background: Quantitative high-throughput screening tests each substance at several concentrations.
Consider `COc1cccc(CNC(=O)c2ccc3c(Cl)c4c(nc3c2)CCCC4)c1`, for which the “activity change, negative = inhibition” value was 12.9% (inactive).
As for `COc1cccc(C2C(C(=O)Nc3ccc(C)cc3C)=C(C)Nc3c(C(=O)Nc4ccccc4)cnn32)c1` (centres undefined), the “activity change, negative = inhibition” value is -7.93% (inactive).
With `COc1cccc(C(=O)N(Cc2cccc(Cl)c2)Cc2ccco2)c1`, the “activity change, negative = inhibition” value is 0% (inactive).
Turning to `CCN1/C(=C\c2ccc3ccccc3[n+]2CC)Sc2cc(C)ccc21`, the Potency is 35.5 µM (active).
For the compound `Cc1sc2ncnc(N3CCC(C(=O)NNC(=O)c4ccc(F)cc4)CC3)c2c1C`, the Potency was 20 µM (active).
With `CCOC(=O)[C@]12Cc3cc(OC)ccc3[C@H]1N(C(C)C)C(=O)c1ccccc12`, the Potency is 31.6 µM (active).
For the compound `CC(C)(O)CCC(O)[C@@](C)(O)C1CC[C@]2(O)C3=CC(=O)C4CC(O)C(O)C[C@]4(C)C3CC[C@]12C` (some centres undefined), the “activity change, negative = inhibition” value was 19% (inactive).
Same read-out and setting: the result for `CCN(CC(=O)NCCc1ccccc1)S(=O)(=O)c1ccc(C)cc1` reads -8.3% (inactive).
Consider `CC(C)OC(=O)c1ccc(COc2ccc3ccc(=O)oc3c2)o1`, for which the “activity change, negative = inhibition” value is 40.6% (inactive).
In the case of `Cc1ccc(C)n1-c1nnc(N2CCC(C(=O)NCc3ccc(F)cc3)CC2)s1`, the “activity change, negative = inhibition” value was -25.1% (inactive).
For `CSc1nnc(NC(=O)c2nc(S(=O)(=O)Cc3ccc(C)cc3)ncc2Cl)s1`, the Potency is 12.6 µM (active).
`COc1cccc(Cn2c(=O)c(CCc3ccccc3)nc3cnc(N(C)C)nc32)c1`: the “activity change, negative = inhibition” value is -7.95% (inactive).
Turning to `O=C(O)c1ccc2c(c1)C(=O)N(c1ccc(/C=C/C(=O)c3ccccc3)cc1)C2=O`, the Potency is 14.1 µM (active).
With `Nc1nc(/C(=C/CC(=O)O)C(=O)N[C@@H]2C(=O)N3C(C(=O)O)=CCS[C@H]23)cs1`, the “activity change, negative = inhibition” value was -8.05% (inactive).
With `COc1ccc(CC(=O)Nc2nnc3n2CCS3)cc1OC`, the “activity change, negative = inhibition” value is -3.67% (inactive).
For the compound `CCOC(=O)c1c(S(=O)(=O)N2CCCC(C(=O)NCc3cccc(C)c3)C2)c(C)n(C)c1C` (centres undefined), the “activity change, negative = inhibition” value is -22.3% (inactive).
With `O=C1CCCCC1C(=O)c1ccccc1` (centres undefined), the “activity change, negative = inhibition” value was -4.76% (inactive).
Still for that read-out and setting: the result for `NC(=O)c1sc(-c2ccsc2)cc1N` reads 7.11% (inactive); that for `COc1ccccc1CNc1nc2ccc(Cl)cc2n2cnnc12`, 14.6% (inactive).
As for `NS(=O)(=O)c1ccc(NC(=O)COC(=O)C2(c3ccc(F)cc3)CCCC2)cc1`, the Potency is 17.8 µM (active).
For the compound `COc1ccc(C2CC(=O)N(Cc3ccccc3C)c3c2c(C)nn3-c2nc(C)cc(C)n2)c(OC)c1` (centres undefined), the “activity change, negative = inhibition” value was -17.6% (inactive).
Take `Cc1no[n+]([O-])c1COc1ccccc1/C=C1\NC(=S)NC1=O`: the “activity change, negative = inhibition” value was -20.6% (inactive).
For `CCn1c(CSc2nc(C)cc(C)n2)nnc1SCC(N)=O`, the “activity change, negative = inhibition” value was -14.6% (inactive).
The same measure, in the same setting: next, `COC(=O)N1CCC[C@@]2(CCN(C(=O)NC(C)C)C2)C1`: -20.7% (inactive); `CC(=O)c1ccc(F)c(-c2cc(C)cc3c2OC(CNC(=O)Cc2c[nH]c4ccccc24)C3)c1` (centres undefined): 6.09% (inactive).
For `CCOc1cc(C(=O)Nc2nnc3n2CCS3)cc(OCC)c1OCC`, the “activity change, negative = inhibition” value was 4.52% (inactive).
`O=C(CSc1nc2c(c(=O)[nH]1)CN(Cc1ccc3c(c1)OCO3)CC2)Nc1cc(F)ccc1F`: the “activity change, negative = inhibition” value was 6.05% (inactive).
Turning to `O=C(c1cnccn1)N1CCC2(CCCN(Cc3ccccc3)C2)CC1`, the “activity change, negative = inhibition” value is -5.51% (inactive).
`COc1cc2nc(NCC(C)c3ccccc3)n3nc(-c4ccccc4)nc3c2cc1OC` (centres undefined): the “activity change, negative = inhibition” value is -29.4% (inactive).
For the compound `Cc1cccc(NC(=O)Cn2cc(S(=O)(=O)Cc3ccccc3Cl)c3ccccc32)c1`, the “activity change, negative = inhibition” value was -1.97% (inactive).
Turning to `Cc1ccc(NS(=O)(=O)c2ccc3c(c2)CC(=O)N3)cc1Cl`, the “activity change, negative = inhibition” value is 25.8% (inactive).
With `COc1ccc(C2Oc3c(I)c(OC)cc(OC)c3CC2O)cc1OC` (centres undefined), the “activity change, negative = inhibition” value is 3.52% (inactive).
For the compound `CC(C)CNC(=O)C1CCCN(S(=O)(=O)c2ccc(-n3cnnn3)cc2)C1` (centres undefined), the “activity change, negative = inhibition” value is -21.6% (inactive).
For `Cc1ccc2nc(COc3ccc(NC(=O)COc4ccccc4F)cc3)cc(=O)n2c1`, the “activity change, negative = inhibition” value was -8.25% (inactive).
For `O=C(NCC1Cc2cc(F)cc(-c3cnccn3)c2O1)C1COc2ccccc2O1` (centres undefined), the “activity change, negative = inhibition” value is 19.2% (inactive).
On the same count and under the same terms, the result for `O=C(NCCCc1ccccc1)c1ccc2c(c1)sc1nc(-c3ccc(F)cc3)cn12` reads -2% (inactive).
On to `CCOc1cccc2sc(N3CCN(C(=O)C4CC4)CC3)nc12`, for which the “activity change, negative = inhibition” value was -5.01% (inactive).
For `C/C=C(\C)C(=O)O[C@H]1CC(C)=C2C(=O)C=C(C)C2[C@@H]2OC(=O)[C@@](C)(OC(=O)C=C(C)C)C21` (some centres undefined), the “activity change, negative = inhibition” value was -2.11% (inactive).
The same measure, in the same setting: the result for `O=C1CC(c2nnc(Cc3ccc(Cl)cc3)o2)CN1c1ccccc1` (centres undefined) reads 1.46% (inactive); that for `COc1ccc(C2=NS(=O)(=O)N(C)C(C(=O)N3CCCCC3)=C2)cc1`, -9.97% (inactive).
Take `CC1CN(Cc2nc3c(c(=O)n(C)c(=O)n3C)n2Cc2cccc(Cl)c2)CC(C)O1` (centres undefined): the “activity change, negative = inhibition” value was -21.5% (inactive).
For `O=C(Nc1ccc2c(c1)nc1n2CCCCC1)c1cc(S(=O)(=O)N2CCOCC2)ccc1Cl`, the Potency is 25.1 µM (active).
For the compound `COc1ccccc1/C=C/C(=O)OCC(=O)NC1CCCCCC1`, the “activity change, negative = inhibition” value is 0.416% (inactive).
As to `O=C(Nc1ccccc1)N[C@H]1C[C@H](C(=O)O)Nc2cc(Cl)cc(Cl)c21`, the “activity change, negative = inhibition” value was -14.8% (inactive).
Regarding `Cn1c(=O)c2c(nc(NCCc3ccccc3)n2Cc2ccccc2Br)n(C)c1=O`, the “activity change, negative = inhibition” value is 8.48% (inactive).
Consider `O=C(c1ccco1)N1CCC2(CC1)CN(c1ncccn1)C2`, for which the “activity change, negative = inhibition” value was -11.2% (inactive).
Still for that read-out and setting: the result for `O=c1cc(CN2CCN(S(=O)(=O)/C=C/c3ccccc3)CC2)c2ccc(O)cc2o1` reads -8.35% (inactive); that for `CCOc1ccccc1-n1c(SCC(=O)NCc2ccco2)nnc1-c1ccncc1`, 33% (inactive); that for `COc1ccccc1CNC(=O)C(=O)NCC(c1cccs1)S(=O)(=O)c1cccs1` (centres undefined), -28.5% (inactive).
`COC(=O)c1ccccc1NC(=O)c1ccc2c(=O)n3c(nc2c1)CCCCC3`: the “activity change, negative = inhibition” value is -21.2% (inactive).
Still for that read-out and setting: next, `CC(C)[C@@H]1NC(=O)[C@H](Cc2ccccc2)NC(=O)[C@@H](CC(=O)O)NC(=O)CNC(=O)[C@H](CCCNC(=N)N)NC1=O`: 1.14% [at 39.8 µM] (inactive).
For `CC1CC[C@@]23CCC4(C)[C@@]5(C)CCC6C(C)(C)C(O)CC[C@@]6(C)C5C=C[C@@]4(OC2=O)C3C1C` (some centres undefined), the “activity change, negative = inhibition” value was -0.0991% (inactive).
As to `Cc1cc(Nc2cccc(C(F)(F)F)c2)nc2ccc(NC(=O)c3ccc(=O)[nH]c3)cc12`, the “activity change, negative = inhibition” value was -8.82% (inactive).
Regarding `CCCc1[nH]nc2c1C(c1ccc(Br)s1)C(C#N)=C(N)O2` (centres undefined), the Potency is 25.1 µM (active).
Regarding `COc1ccc(CNC(=O)c2ccc(-c3cccnc3)c3ccoc23)cc1OC`, the Potency is 22.4 µM (active).
In the case of `CC(=O)Nc1cc(C(=O)N2CCc3c(Cl)cccc3C2)cc2ncn(CCc3ccccn3)c12`, the “activity change, negative = inhibition” value was -13.7% (inactive).
In the case of `CN(Cc1ccco1)c1ncncc1-c1ccoc1`, the “activity change, negative = inhibition” value was -19.8% (inactive).
As to `O=C(Nc1ccccc1Cl)/C(Cl)=C(\Cl)S(=O)c1ccccc1` (centres undefined), the Potency is 7.08 µM (active).
In the case of `Cc1cc(C(=O)CSc2nc(N)cc(=O)[nH]2)c(C)n1CCc1ccc(Cl)cc1`, the Potency was 22.4 µM (active).
For `Cn1cccc1C(=O)N1CCC2(CC1)CN(c1cccc(-c3ccccc3)c1)C2`, the “activity change, negative = inhibition” value is -26.7% (inactive).
Same read-out and setting: next, `Cc1ncc2c(c1CNS(=O)(=O)N(C)C)CCN(C(=O)c1ccccc1F)C2`: -10.2% (inactive); `CN(C)c1ncc2nc(-c3ccc(F)cc3)c(=O)n(Cc3ccc(F)cc3)c2n1`: -0.807% (inactive).
`COc1cn(CC(=O)Nc2cccc(C)c2C)c(CN2CCCCC2)cc1=O`: the “activity change, negative = inhibition” value is -2.87% (inactive).
With `COc1ccccc1N1CCN(C[C@@H]2CN3C(=O)N(C)c4ccccc4C3=N2)CC1`, the “activity change, negative = inhibition” value was -13.2% (inactive).
